Data reported in article PMC13423814.

Tests used:
Settings in all cases: DSSO, in cells
[1] = target: SEPTIN2 (UniProt Q15019)
[2] = target: SEPTIN8 (UniProt Q92599)
[3] = target: SERBP1 (UniProt Q8NC51)
[4] = target: SF3A1 (UniProt Q15459)
[5] = target: SNRPB (UniProt P14678)
[6] = target: SF3A2 (UniProt Q15428)
[7] = target: SF3B1 (UniProt O75533)
[8] = target: SF3B3 (UniProt Q15393)
[9] = target: SF3B6 (UniProt Q9Y3B4)
[10] = target: SH2D4A (UniProt Q9H788)
[11] = target: SIN3A (UniProt Q96ST3)
[12] = target: SLC25A3 (UniProt Q00325)
[13] = target: SNRPA (UniProt P09012)
[14] = target: SNW1 (UniProt Q13573)
[15] = target: SRSF1 (UniProt Q07955)
[16] = target: SRSF6 (UniProt Q13247)
[17] = target: SRSF7 (UniProt Q16629)
[18] = target: THOC1 (UniProt Q96FV9)
[19] = target: TIMM17A (UniProt Q99595)
[20] = target: TMOD3 (UniProt Q9NYL9)
[21] = target: TMX1 (UniProt Q9H3N1)
[22] = target: TSSC4 (UniProt Q9Y5U2)
[23] = target: TUFM (UniProt P49411)
[24] = target: UGGT1 (UniProt Q9NYU2)
[25] = target: UTP14A (UniProt Q9BVJ6)
[26] = target: UTP18 (UniProt Q9Y5J1)
[27] = target: UTP20 (UniProt O75691)
[28] = target: UTP4 (UniProt Q969X6)
[29] = target: UTP6 (UniProt Q9NYH9)
[30] = target: VPS35L (UniProt Q7Z3J2)
[31] = target: YWHAZ (UniProt P63104)
[32] = target: ZMAT2 (UniProt Q96NC0)

Chain of SRSF3, P84103 (P84103 whole entry): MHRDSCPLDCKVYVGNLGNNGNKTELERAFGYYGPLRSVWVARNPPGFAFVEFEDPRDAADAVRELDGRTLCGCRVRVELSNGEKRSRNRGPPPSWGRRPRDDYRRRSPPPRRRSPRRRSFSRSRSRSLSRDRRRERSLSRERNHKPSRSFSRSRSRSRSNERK
Chain of UTP18 (Q9Y5J1 whole entry): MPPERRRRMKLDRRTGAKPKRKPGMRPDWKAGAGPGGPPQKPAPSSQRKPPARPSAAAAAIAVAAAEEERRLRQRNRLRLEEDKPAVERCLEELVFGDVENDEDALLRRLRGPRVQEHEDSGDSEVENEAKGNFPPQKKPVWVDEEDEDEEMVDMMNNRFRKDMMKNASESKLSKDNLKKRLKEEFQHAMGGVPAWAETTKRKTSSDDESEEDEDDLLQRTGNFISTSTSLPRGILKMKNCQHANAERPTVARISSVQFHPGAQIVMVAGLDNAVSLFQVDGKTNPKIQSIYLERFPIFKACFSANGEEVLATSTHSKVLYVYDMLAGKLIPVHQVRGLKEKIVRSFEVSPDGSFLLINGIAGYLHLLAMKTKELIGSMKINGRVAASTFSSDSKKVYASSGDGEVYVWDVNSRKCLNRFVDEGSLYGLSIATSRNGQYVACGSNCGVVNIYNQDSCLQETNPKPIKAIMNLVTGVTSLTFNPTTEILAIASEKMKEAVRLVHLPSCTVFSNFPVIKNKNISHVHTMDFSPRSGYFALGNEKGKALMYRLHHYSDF
Chain of SF3B3 (Q15393 whole entry): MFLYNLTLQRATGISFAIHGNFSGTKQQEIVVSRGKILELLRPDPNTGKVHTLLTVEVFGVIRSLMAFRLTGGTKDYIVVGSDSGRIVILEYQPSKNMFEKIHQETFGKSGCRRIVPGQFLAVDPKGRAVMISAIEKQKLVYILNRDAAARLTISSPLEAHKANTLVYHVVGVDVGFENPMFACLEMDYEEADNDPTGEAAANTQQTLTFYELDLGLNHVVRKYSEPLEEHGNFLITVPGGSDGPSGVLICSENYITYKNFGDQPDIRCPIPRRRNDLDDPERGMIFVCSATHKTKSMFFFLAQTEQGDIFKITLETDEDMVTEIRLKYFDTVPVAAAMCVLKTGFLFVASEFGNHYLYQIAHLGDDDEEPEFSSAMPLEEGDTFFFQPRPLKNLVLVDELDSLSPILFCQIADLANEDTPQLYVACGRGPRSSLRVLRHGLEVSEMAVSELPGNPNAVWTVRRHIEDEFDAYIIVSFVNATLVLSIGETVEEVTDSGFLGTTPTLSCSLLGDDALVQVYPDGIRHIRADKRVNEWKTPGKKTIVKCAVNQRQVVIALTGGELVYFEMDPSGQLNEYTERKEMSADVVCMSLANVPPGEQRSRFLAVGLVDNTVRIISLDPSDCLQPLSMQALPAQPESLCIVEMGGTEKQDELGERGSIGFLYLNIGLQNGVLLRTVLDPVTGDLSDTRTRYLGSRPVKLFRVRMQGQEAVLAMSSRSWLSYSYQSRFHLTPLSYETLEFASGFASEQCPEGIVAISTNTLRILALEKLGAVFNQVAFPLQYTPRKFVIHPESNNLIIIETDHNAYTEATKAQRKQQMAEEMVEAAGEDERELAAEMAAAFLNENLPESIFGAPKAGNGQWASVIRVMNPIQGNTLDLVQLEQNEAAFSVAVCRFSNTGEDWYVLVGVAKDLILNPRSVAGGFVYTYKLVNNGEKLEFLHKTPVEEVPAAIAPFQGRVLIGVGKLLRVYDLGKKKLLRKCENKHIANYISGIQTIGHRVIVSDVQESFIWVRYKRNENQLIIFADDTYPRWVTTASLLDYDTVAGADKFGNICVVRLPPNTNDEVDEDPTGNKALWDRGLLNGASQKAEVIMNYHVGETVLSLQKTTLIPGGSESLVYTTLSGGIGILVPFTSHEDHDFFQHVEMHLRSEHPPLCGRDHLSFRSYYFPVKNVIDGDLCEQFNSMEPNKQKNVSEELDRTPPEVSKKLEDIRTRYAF
Chain of SEPTIN2 (Q15019 whole entry): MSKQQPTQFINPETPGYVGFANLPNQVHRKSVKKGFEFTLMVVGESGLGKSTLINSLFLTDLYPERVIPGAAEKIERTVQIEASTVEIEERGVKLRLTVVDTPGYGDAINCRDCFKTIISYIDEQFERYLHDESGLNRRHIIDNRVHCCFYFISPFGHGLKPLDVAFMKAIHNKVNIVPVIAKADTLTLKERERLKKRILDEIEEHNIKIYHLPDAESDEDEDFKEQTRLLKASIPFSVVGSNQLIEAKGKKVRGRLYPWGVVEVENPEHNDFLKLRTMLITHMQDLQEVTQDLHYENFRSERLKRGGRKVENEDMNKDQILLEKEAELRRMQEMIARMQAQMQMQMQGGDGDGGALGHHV
Chain of WDR43, Q15061 (Q15061 whole entry): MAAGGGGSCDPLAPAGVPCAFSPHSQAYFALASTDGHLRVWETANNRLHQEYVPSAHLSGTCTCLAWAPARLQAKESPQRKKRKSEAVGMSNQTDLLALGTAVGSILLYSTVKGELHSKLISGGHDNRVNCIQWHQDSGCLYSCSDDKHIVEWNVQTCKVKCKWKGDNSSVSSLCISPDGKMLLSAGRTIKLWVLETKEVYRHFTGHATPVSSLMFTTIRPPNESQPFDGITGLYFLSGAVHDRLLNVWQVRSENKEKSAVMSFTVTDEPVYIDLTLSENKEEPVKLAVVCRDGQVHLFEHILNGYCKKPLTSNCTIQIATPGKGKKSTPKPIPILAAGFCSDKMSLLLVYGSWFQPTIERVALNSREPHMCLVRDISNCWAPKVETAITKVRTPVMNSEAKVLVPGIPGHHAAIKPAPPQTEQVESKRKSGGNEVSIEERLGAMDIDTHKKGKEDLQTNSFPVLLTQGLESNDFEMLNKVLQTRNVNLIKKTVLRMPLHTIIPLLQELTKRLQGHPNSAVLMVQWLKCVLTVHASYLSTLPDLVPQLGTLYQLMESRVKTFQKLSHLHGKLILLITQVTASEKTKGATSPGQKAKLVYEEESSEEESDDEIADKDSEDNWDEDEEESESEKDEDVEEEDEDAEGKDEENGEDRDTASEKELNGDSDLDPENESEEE
Chain of SF3A3, Q12874 (Q12874 whole entry): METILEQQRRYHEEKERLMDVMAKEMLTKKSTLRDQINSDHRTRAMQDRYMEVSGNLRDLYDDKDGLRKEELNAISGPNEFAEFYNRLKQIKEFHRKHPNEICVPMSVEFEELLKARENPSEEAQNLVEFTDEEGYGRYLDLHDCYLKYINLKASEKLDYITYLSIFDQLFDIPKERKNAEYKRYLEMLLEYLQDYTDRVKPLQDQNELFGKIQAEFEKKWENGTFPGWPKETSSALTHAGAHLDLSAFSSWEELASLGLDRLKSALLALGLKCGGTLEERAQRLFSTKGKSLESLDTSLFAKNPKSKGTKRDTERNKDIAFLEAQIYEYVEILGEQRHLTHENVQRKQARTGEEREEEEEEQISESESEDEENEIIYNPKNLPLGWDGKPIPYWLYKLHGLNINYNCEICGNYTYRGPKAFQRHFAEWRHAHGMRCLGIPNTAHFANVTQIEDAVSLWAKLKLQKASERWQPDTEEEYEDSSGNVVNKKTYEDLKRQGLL
Chain of WDR46, O15213 (O15213 whole entry): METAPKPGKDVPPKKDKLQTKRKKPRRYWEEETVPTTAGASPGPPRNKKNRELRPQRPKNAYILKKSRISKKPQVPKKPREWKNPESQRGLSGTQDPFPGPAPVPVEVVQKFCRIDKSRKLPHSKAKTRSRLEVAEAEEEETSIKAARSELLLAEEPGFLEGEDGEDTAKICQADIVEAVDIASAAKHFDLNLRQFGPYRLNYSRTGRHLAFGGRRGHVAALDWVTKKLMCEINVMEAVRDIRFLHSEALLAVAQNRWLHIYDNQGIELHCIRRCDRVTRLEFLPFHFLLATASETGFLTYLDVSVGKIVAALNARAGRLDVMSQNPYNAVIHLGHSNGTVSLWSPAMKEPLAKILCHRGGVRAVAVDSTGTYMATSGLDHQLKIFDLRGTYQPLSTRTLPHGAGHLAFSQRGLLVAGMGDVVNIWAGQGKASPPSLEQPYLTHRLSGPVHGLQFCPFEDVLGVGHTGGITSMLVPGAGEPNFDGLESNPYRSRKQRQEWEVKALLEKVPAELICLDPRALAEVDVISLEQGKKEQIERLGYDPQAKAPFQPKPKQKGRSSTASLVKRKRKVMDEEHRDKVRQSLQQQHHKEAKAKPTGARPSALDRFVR
Chain of SEPTIN6, Q14141 (Q14141 whole entry): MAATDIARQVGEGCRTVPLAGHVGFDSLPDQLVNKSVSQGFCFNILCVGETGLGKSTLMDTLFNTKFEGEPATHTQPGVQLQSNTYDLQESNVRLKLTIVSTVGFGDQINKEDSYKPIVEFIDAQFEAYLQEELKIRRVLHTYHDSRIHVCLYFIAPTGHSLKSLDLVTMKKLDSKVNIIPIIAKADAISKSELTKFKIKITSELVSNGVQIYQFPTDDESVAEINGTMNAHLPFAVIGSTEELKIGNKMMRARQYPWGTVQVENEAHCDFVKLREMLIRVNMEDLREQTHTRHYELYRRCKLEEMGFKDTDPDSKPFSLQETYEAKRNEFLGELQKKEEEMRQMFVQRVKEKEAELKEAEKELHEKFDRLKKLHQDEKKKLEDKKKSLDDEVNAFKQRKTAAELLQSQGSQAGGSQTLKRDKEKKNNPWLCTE
Chain of PPP1CB, P62140 (P62140 whole entry): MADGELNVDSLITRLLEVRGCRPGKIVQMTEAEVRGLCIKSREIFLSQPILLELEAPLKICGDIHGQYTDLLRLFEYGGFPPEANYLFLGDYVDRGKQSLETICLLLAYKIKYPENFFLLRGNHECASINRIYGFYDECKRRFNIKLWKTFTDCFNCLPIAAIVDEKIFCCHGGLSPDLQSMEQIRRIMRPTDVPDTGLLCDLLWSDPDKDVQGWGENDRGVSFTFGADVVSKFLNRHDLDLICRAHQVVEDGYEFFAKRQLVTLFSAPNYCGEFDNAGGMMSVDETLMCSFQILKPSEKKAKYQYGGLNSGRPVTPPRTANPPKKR
Chain of SF3B6 (Q9Y3B4 whole entry): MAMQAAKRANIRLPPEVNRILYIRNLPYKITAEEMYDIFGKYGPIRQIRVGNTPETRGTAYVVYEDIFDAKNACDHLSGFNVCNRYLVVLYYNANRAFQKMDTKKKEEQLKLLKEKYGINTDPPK

Substance: SEPTIN6, Q14141
- cross-linked residues [1]: K191 - K249

Substance: SEPTIN7, Q16181
- cross-linked residues [2]: K373 - K362

Substance: RPS20, P60866
- cross-linked residues [3]: K4 - K39

Substance: RPS28, P62857
- cross-linked residues [3]: K16 - K140

Substance: SNRPA1, P09661
- cross-linked residues [4]: K221 - K188
- cross-linked residues [5]: K172 - K57

Substance: DNAJC8, O75937
- cross-linked residues [6]: K135 - K10

Substance: HTATSF1, O43719
- cross-linked residues [7]: K297 - S332

Substance: SF3B2, Q13435
- cross-linked residues [8]: K605 - K1074

Substance: SF3A3, Q12874
- cross-linked residues [8]: K496 - K974

Substance: SF3A2, Q15428
- cross-linked residues [9]: T11 - K105

Substance: PPP1CB, P62140
- cross-linked residues [10]: K25 - K105

Substance: HDAC1, Q13547
- cross-linked residues [11]: K74 - K569

Substance: COX4I1, P13073
- cross-linked residues [12]: K60 - K295

Substance: SNRPB2, P08579
- cross-linked residues [13]: K57 - K96

Substance: PLRG1, O43660
- cross-linked residues [14]: K363 - K153

Substance: SRSF3, P84103
- cross-linked residues [15]: K23 - K30
- cross-linked residues [16]: K23 - K101
- cross-linked residues [17]: K85 - K24

Substance: THOC2, Q8NI27
- cross-linked residues [18]: K307 - K408

Substance: TIMM50, Q3ZCQ8
- cross-linked residues [19]: T46 - K56

Substance: FLNA, P21333
- cross-linked residues [20]: K876 - K337

Substance: CANX, P27824
- cross-linked residues [21]: K516 - K279

Substance: SNRNP200, O75643
- cross-linked residues [22]: K1883 - K234

Substance: HSPD1, P10809
- cross-linked residues [23]: K292 - K421

Substance: SELENOF, O60613
- cross-linked residues [24]: T82 - K362

Substance: UTP20, O75691
- cross-linked residues [25]: K2250 - K122

Substance: PWP2, Q15269
- cross-linked residues [26]: K260 - K172

Substance: WDR36, Q8NI36
- cross-linked residues [26]: K179 - S171

Substance: RRP9, O43818
- cross-linked residues [27]: K113 - K69

Substance: WDR43, Q15061
- cross-linked residues [28]: K594 - K386

Substance: WDR46, O15213
- cross-linked residues [29]: K83 - K81

Substance: CCDC22, O60826
- cross-linked residues [30]: K519 - K630

Substance: YWHAB, P31946
- cross-linked residues [31]: K13 - K68

Substance: PRPF38A, Q8NAV1
- cross-linked residues [32]: K7 - K45
